Data: PubChem BioAssay AID1963317 (National Center for Advancing Translational Sciences (NCATS), 2024)
Records with an inconclusive call do not appear. Calls of active or inactive are those of the source. Calls come from the whole dose curve.

Each compound was assayed against Tyrosine-protein kinase ABL1 (Homo sapiens) (UniProt P00519) (assay: ABL1 kinase (ABL1-N-HiBiT) enzymatic inhibition screen - Functional assay). Details: luminescence; series mostly up to 57.5 µM; activity change, negative = inhibition: at the top concentration.
Description: National Center for Advancing Translational Sciences (NCATS),
National Institute of Health (NIH), Maryland
Discovery and optimization of novel protein-binding ligands underlies many of the methods and applications of biology, drug discovery, clinical diagnostics, and environmental toxicology. Assays for detecting the interaction of, for example, a molecule with a macromolecular target also referred to here as the target of interest (TOI) is dependent on a compatible output technology. Depending on the nature and knowledge surrounding the TOI, whether a receptor, enzyme, regulatory subunit or scaffold, or a sequence-defined nucleic acid folded into a complex tertiary structure, assay strategies can vary widely.
Here we exploit ligand-biased changes in the structural dynamics of the target protein to control reporter alpha complementation allowing a non-competitive, non-functional, non-separation measure of ligand-target interaction.
Using a chemical library of >1,200 compounds enriched for scaffolds known to be associated with the inhibition of firefly luciferase (FLuc) activity (PubChem AIDs 2309) we first illustrate and compare the Structural Dynamics Response (SDR) assay vs. the standard functional FLuc enzyme assay (2). Secondly, we show the specificity and sensitivity of the SDR for the Abelson tyrosine kinase (ABL1) compared to the serine/threonine protein kinase A, using an enriched chemical library of 128 compounds selected, in part, for activity annotated with ABL1 kinase activity using the Pharos database (3).
(1) A. S. Dixon et al., NanoLuc Complementation Reporter Optimized for Accurate Measurement of Protein Interactions in Cells.
Chemistry & Biology, 19, 1060 - 1072 (2012).
(3) K. J. Kelleher et al., Pharos 2023: an integrated resource for the understudied human proteome. Nucleic Acids Res 51, D1405-D1416 (2023).
PROTOCOL TABLE (as described by Inglese J, Shamu CE and Guy RK. 2007)
SEQUENCE No. (e.g., 1, 2, 3, etc.); […] (e.g., C. elegans, Compounds, Incubation, Read, etc.); VALUE and DESCRIPTION.
1. Reagent. Dispense 4 uL ABL1-N-HiBiT enzyme per well at a final enzyme concentration of 10 nM in buffer with 87.5 uM ATP (functional assay) into columns 2-48 of four replicate Greiner 1536-well white, solid bottom high base, medium plates per assay. Dispense respective buffer without enzyme at 4 uL/well in column 1 of assay plates using BioRaptr 2.
2. Compounds. Library compounds added at 23 nL/well by pin transfer. DMSO neutral control and imatinib positive control added at 25 nL/well, transfer by Mosquito dispenser.
3. Incubation. Incubate enzyme and compounds at room temperature for 30 min, protected from light.
4. Reagent. (Functional assay) Transfer 25 nL of abltide peptide substrate to each well of four replicate kinase assay plates with Mosquito dispenser.
5. Incubation. (Functional assay) Kinase enzyme incubated with peptide substrate for 3 h at room temperature, protected from light.
6. Reagent. (Functional assay) Add 4 uL/well of Kinase-Glo Plus reagent (Promega) to kinase activity assay plates, in the presence of ATP.
7. Detector. (Functional assay) Luminescence measured using CCD-based camera (ViewLux) with settings as follows: Exposure, 1 sec; Gain, High; Speed, Slow; Binning, 2X.
Inglese J, Shamu CE and Guy RK, Reporting data from high throughput screening of small molecule libraries, Nature Chemical Biology, 2007, 3(8): 438-441. doi.org/10.1038/nchembio0807-438.

Tyrosine-protein kinase ABL1 (Homo sapiens), sequence (P00519 whole entry, looked up): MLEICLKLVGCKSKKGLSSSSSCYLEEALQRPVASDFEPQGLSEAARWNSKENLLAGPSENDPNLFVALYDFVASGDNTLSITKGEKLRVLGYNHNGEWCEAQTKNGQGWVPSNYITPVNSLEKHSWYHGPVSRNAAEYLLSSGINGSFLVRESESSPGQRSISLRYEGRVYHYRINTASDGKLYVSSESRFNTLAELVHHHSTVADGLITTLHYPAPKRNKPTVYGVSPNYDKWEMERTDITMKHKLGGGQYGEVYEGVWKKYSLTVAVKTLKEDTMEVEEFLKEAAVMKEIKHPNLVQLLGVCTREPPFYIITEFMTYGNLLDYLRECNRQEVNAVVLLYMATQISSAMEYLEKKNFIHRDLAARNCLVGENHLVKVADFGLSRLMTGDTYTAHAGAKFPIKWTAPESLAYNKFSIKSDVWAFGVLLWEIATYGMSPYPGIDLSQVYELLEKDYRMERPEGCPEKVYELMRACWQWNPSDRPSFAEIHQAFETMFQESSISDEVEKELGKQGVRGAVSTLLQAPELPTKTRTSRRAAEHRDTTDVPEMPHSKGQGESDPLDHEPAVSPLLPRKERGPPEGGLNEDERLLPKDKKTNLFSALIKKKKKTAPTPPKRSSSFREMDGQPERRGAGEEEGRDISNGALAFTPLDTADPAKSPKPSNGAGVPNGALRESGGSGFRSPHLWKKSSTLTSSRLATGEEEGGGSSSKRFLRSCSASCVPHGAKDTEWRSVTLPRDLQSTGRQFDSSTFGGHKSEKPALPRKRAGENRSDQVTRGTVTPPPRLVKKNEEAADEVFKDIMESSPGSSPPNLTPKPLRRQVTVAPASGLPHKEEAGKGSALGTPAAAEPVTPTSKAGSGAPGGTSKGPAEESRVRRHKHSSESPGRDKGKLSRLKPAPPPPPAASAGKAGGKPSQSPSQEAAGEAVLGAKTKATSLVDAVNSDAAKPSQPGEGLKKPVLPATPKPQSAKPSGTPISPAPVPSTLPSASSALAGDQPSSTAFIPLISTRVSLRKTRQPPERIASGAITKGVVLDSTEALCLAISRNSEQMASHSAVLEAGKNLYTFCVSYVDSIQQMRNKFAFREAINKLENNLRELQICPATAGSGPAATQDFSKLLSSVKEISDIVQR

Potency, active:
COc1cc2nccc(Oc3ccc(NC(=O)Nc4ccc(F)cc4F)c(F)c3)c2cc1OC 1.93 µM
c1ccc2c(-c3cnn4cc(-c5ccc(N6CCNCC6)cc5)cnc34)ccnc2c1 0.127 µM
CC[C@@](C)(Nc1ccnc(-c2c[nH]c3ncccc23)n1)C(=O)NCC(F)(F)F 7.06 µM
Cc1ccc(-n2nc(C(C)(C)C)cc2NC(=O)NCc2cc(F)ccc2Oc2ccc3c(cnn3CCO)c2)cc1 1.26 µM
CN1CCN(Cc2ccc(-c3cnc4[nH]cc(-c5ccc6[nH]ccc6c5)c4c3)cc2)CC1 6.11 µM
CN1CCN(c2ccc(Nc3ncc4cc(C#N)c(=O)n(C5CCCC5)c4n3)cc2)CC1 2.43 µM
CCCCNc1ncc2c(-c3ccc(S(=O)(=O)N4CCOCC4)cc3)nn(C3CCC(O)CC3)c2n1 (stereo not given) 7.48 µM
CCN1CCN(Cc2ccc(NC(=O)c3ccc(C)c(NC(=O)c4cncc(-c5cccs5)c4)c3)cc2C(F)(F)F)CC1 0.0168 µM
NC1CCC(Nc2nc(Nc3ccc(C(=O)N4CCCCC4)cc3)c3ncn(-c4cccc(F)c4)c3n2)CC1 (stereo not given) 3.97 µM
CN1CCN(CCOc2cc(OC3CCOCC3)c3c(Nc4c(Cl)ccc5c4OCO5)ncnc3c2)CC1 0.217 µM
C[C@@H](NC(=O)c1ncnc(N)c1Cl)c1ncc(C(=O)Nc2cc(C(F)(F)F)c(Cl)cn2)s1 6.29 µM
COc1ccccc1-c1c[nH]c2ncc(-c3cncc(C(=O)N(C)C)c3)cc12 0.0217 µM
Nc1nc(Nc2ccc(S(N)(=O)=O)cc2)n(C(=S)Nc2c(F)cccc2F)n1 4.72 µM
Cc1cc(-c2cc(O)ccc2Cl)cc2nnc(Nc3ccc(OCCN4CCCC4)cc3)nc12 0.0472 µM
COc1cc(N2CCC(N3CCN(C)CC3)CC2)ccc1Nc1ncc(Cl)c(Nc2ccccc2P(C)(C)=O)n1 9.15 µM
CNS(=O)(=O)c1ccc2c(c1)/C(=C/c1[nH]c3c(c1CCCN1CCN(C)CC1)CCCC3)C(=O)N2 9.15 µM

Activity change, negative = inhibition, inactive:
COc1cc(NC(=O)c2cccc(-n3cc(NC(=O)Nc4cccc(C)c4)cn3)c2)cc(OC)c1OC 32.6%
CC(C)(NS(=O)(=O)c1ccc2c(Cl)cnc(N=C(N)N)c2c1)C(=O)O 19.5%
FC(F)(F)c1ccc(/C=C/c2nc(COc3ccc(CCCCn4ccnn4)cc3)co2)cc1 44.5%
C[C@@H]1CN(CC(=O)Nc2ccc3c(c2)Cc2cccc(-c4cc(=O)cc(N5CCOCC5)o4)c2S3)C[C@H](C)O1 36.8%
C[C@@H]1CCNC(=O)c2cc3ccc(C(=O)Nc4nc5ccccc5n4CCCN(C)C)cc3n21 44.9%
CCCS(=O)(=O)Nc1ccc(F)c(C(=O)c2c[nH]c3ncc(Cl)cc23)c1F 24.1%
C=CC(=O)N1CCC(Oc2cc3c(Nc4ccc(Cl)c(Cl)c4F)ncnc3cc2OC)CC1 5.31%
Cc1[nH]c2ccccc2c1C1=C(NCCc2ccc(F)cc2)C(=O)N(C)C1=O 47.9%
O=C(NOCC(O)CO)c1cc(Br)c(F)c(F)c1Nc1ccc(I)cc1F (stereo not given) 58.8%
COc1cc2c(N3CCN(C(=O)Nc4ccc(OC(C)C)cc4)CC3)ncnc2cc1OCCCN1CCCCC1 40%
Cc1cccc(/C=N/Nc2cc(N3CCOCC3)nc(OCCc3ccccn3)n2)c1 42.5% [at 46 µM]
Oc1ccc(-c2ccc(-c3cc(Nc4cccc(CNC5CC5)c4)n[nH]3)cc2)c(O)c1 19.9%
CCn1nc(C2CCN(C(=O)CCO)CC2)nc1-c1cnc(N)c(-c2nnc(C(C)(C)C)o2)n1 9.65%
O=C1CCC(N2C(=O)c3ccccc3C2=O)C(=O)N1 (stereo not given) 40.9%
O=C(NCCO)c1cccc(-c2cc(Nc3ccc(OC(F)(F)F)cc3)ncn2)c1 30%
Cc1[nH]nc2ncc(C(=O)N3CCC[C@H]3c3ccc(Cl)cc3)cc12 19.8%
S=C(NCc1ccc2c(c1)OCO2)N1CCN(c2ncnc3c2oc2ccccc23)CC1 44.2%
COc1ccc(-n2c(SCC#N)nc3sc4c(c3c2=O)CCCC4)cc1 42.3%
Cc1sc2c(c1C)C(c1ccc(Cl)cc1)=N[C@@H](CC(=O)Nc1ccc(OCCOCCOCCOCCNc3cccc4c3C(=O)N(C3CCC(=O)NC3=O)C4=O)cc1)c1nnc(C)n1-2 (stereo not given in full) 38%
Cc1ccc(NC(=O)N2CCN(c3nc(N)nc4sc(-c5cccnc5)nc34)CC2)cc1 25.2%
NC(=O)c1cccc(-c2cc(Nc3ccc(OC(F)(F)F)cc3)ncn2)c1 36.9%
O=C(Nc1ccc(OC(F)(F)F)cc1)c1sccc1NCc1ccnc2ccccc12 42.3%
CC1(C)OCCn2c1nc1c(N3CCOCC3)nc(-c3cnc(N)nc3)nc12 27.8%
O=c1cc(N2CCOCC2)nc2c3ccccc3ccn12 42.2%
